An excerpt weighted towards active compounds, which were near 5.7% of everything screened.
AHR activator: AHR activators, primary screen, cell-based, luminescence, luciferase reporter, human; activation, % at 5 µM; AID 2796, 2010; AHR-responsive luciferase reporter cells; 2.5% of 320,000 active; in the data active = activation above about 47%
DAX1 inh-1: DAX1 (NR0B1) inhibitors, primary screen, cell-based, HEK293, Gal4-DAX1, luciferase luminescence; Nuclear receptor subfamily 0 group B member 1 (Homo sapiens), P51843; 0.99% of 340,000 active; HEK293 Gal4-DAX1 luciferase reporter; inhibition, % at 6.75 µM;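 active = inhibition above the mean over all tested compounds plus 3 SD, cut at about 4.2% in these data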;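 note: inhibition shows as a rise in luminescence from relieved DAX1 repression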
Target sequence (P51843 207-470 limits assumed): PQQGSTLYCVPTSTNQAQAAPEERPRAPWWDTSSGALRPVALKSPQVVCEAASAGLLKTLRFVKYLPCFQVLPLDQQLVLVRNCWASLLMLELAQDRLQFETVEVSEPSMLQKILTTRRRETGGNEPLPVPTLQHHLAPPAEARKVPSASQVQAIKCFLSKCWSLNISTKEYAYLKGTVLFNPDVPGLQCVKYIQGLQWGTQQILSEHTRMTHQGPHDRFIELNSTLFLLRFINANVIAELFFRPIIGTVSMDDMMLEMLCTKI
hgDAF-12 ag: H. glycines DAF-12 receptor agonists, primary screen, cell-based, luminescence, HEK293, GAL4 fusion, UAS-luciferase; Nuclear hormone receptor DAF-12 (Heterodera glycines), GAL4 fusion; activation, % at 6.8 µM; HEK293 GAL4-hgDAF12 UAS-luciferase reporter, agonist luminescence; normalized to butyrate control; 1.8% of 370,000 active; AID 687014, 2013;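 active = activation above a cutoff set at the mean of all screened compounds plus 3 SD, cut at about 10% in these data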
ssDAF12 agonist: S. stercoralis DAF-12 nuclear receptor activators, primary screen, cell-based, luminescence, HEK293, GRIP1 co-expression, lit1-tk-luc. Nuclear hormone receptor DAF-12 (Strongyloides stercoralis). HEK293 ssDAF-12/GRIP1 lit1-tk-luc reporter; % of 3 µM dafachronic acid response. activation, % at 6.8 µM. 1% of 370,000 active. AID 652126, 2013;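 active = activation above the mean over all tested compounds plus 3 SD, cut at about 0.9% in these data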
hcDAF-12 act: H. contortus DAF-12 nuclear receptor activators, primary screen, cell-based, luminescence, HEK293, lit1-tk-luc reporter | AID 652067, 2013 | activation, % at 6.8 µM | HEK293 hcDAF-12 lit1-tk-luc reporter; 0% DMSO, 100% Δ7-dafachronic acid | 1.4% of 370,000 active;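 active = activation above the mean of all tested compounds plus 3 SD, cut at about 5.5% in these data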
DAX1 inh-2: DAX1 (NR0B1) inhibitors on StAR promoter, primary screen, cell-based, luminescence, SF-1 (NR5A1), full-length DAX-1; inhibition, % at 6.8 µM; HEK293T StAR-luciferase reporter, SF-1/DAX-1 repression relief; AID 652010, 2013; 1.1% of 370,000 active;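 active = inhibition above the mean over all tested compounds plus 3 SD, cut at about 3.6% in these data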;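 note: higher inhibition means more luminescence from relief of DAX-1 repression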
Each line names hits and unclear results; the compound was inactive in the other large screens.

COc1ccc(NC(=O)c2cc3c(-c4ccc(OC)c(OC)c4)nn(C)c3s2)cc1OC	none
CCOCCn1c(N2CCCC2)nc2c1c(=O)[nH]c(=O)n2C	none
O=[N+]([O-])c1cccc(C=NNc2ccccc2)c1	none (no result: AHR activator)
O=C(NCCOC(=O)C1COc2ccccc2O1)c1cccnc1 (configuration not stated)	none
O=C(Cc1cnc2ncnn2c1)N1CCc2c([nH]c3ccccc23)C1c1ccccc1F (configuration not stated)	ssDAF12 agonist 1.7
O=C(Nc1ccc(Br)cc1F)c1ccc2c(c1)OCCO2	hgDAF-12 ag 11
COc1ccc(-c2cc(C(=O)Nc3ccc(S(=O)(=O)Nc4onc(C)c4C)cc3)c3ccccc3n2)cc1	none
c1cncc(-c2cn(C[C@H]3CC[C@H](Cn4cc(-c5cccnc5)nn4)O3)nn2)c1	none (no result: AHR activator)
Cc1cc([N+](=O)[O-])ccc1N=Nc1c(N)[nH]n(-c2ccccc2)c1=O	none
CN1C(=O)c2cc(NS(=O)(=O)c3ccc(F)cc3)ccc2OC[C@H]2O[C@@H](CC(=O)NCC(F)(F)F)CC[C@@H]21	none (no result: AHR activator, DAX1 inh-1)
Cc1ccccc1Cn1nc(C)c(NC(=O)c2ccccc2)c1C	hgDAF-12 ag 13
Cc1cc(C(=O)Nc2sccc2C#N)c2ccccc2n1	hcDAF-12 act 5.9
Cc1cccc(N2CCN(C(=S)c3ccc(-c4ccccc4[N+](=O)[O-])o3)CC2)c1	none
CCn1c2ccc(Cl)cc2c2nc3ccccc3nc21	AHR activator 53 (no result: DAX1 inh-1)
COc1ccc(-c2cn3cccnc3n2)cc1NC(=O)C(C)C	AHR activator 49
Cc1nnc(SCC(=O)Nc2cc(-c3cc(C)c(C)cc3C)nn2-c2ccccc2)s1	AHR activator 104
CC(C)N1CCc2c(sc(NC(=O)CCc3ccccc3)c2C(N)=O)C1	none
Cc1cc(NC(=O)CSc2n[nH]c(N)n2)no1	DAX1 inh-2 4.3
CC(C)Oc1ccc(CCc2n[nH]c(=S)n2-c2ccccc2)cc1	DAX1 inh-1 4.3
COc1ccc(CN2C(=O)CSC2c2ccccn2)cc1 (configuration not stated)	none
Cn1nc(-c2ccc(Cl)cc2)c2cc(C(=O)N3CCOCC3)sc21	AHR activator 54.7
O=C(N/N=C/c1cc([N+](=O)[O-])ccc1O)NC12CC3CC(CC(C3)C1)C2	none
O=C(c1ccccc1Cl)N1CCN(c2ncccn2)CC1	none (no result: DAX1 inh-1)
CCCN1CCN(CCCNC(=O)Cn2cc3c(n2)CCCC3)CC1	none
Cc1nc(N)nc(-c2ccccc2O)n1	none
Cc1ccc(-c2nc3ccc(C)cn3c2Cc2cccc(Cl)c2)cc1	DAX1 inh-2 3.8 (no result: AHR activator, DAX1 inh-1)
CCCCC(C(=O)O)C(C)CC(=O)Nc1nncs1 (configuration not stated)	DAX1 inh-1 4.7
O=C(CCc1ccccc1)Nc1ccc2ccccc2n1	hgDAF-12 ag 12.2
COc1ccc(Br)c(-c2nnc(CS(=O)(=O)c3ccccc3)o2)c1	hgDAF-12 ag 11
CN(C)CCCNc1ncnc2c1cnn2-c1ccccc1	none (no result: hgDAF-12 ag, ssDAF12 agonist, hcDAF-12 act, DAX1 inh-2)
COc1ccccc1N1CCN(C(=O)c2cc3cc(F)ccc3[nH]2)CC1	hcDAF-12 act 5.8
Brc1ccc(Oc2nsnc2N2CCOCC2)cc1	AHR activator 56
Cc1ccc(CNC(=O)Nc2cccc(C)c2)cc1	hgDAF-12 ag 13
O=C(c1cc(-c2ccc(F)cc2)on1)N1CCOCC1	hgDAF-12 ag 12.9
Cc1cc(OCC(=O)Nc2cccnc2)c2c(C)cc(=O)oc2c1	AHR activator 63.7
CC(=O)c1c(C)[nH]c(C(=O)N(C)C(c2ccccc2)c2ccccc2)c1C	none

Screening results as filed in PubChem BioAssay.
